SMILES strings stand for the structures. Hit rate of the full screen: of about 69,000 compounds, about 8,600 (12%) showed an effect of 50% or more. The entries come from a sample that favours strong results as a whole.

The assay deals with Plasmodium berghei. The assay can be described thus: Screen against P. berghei liver stage (PbLuc), transformed with Luciferase, at 10uM. Format: functional, HepG2. As to conditions: tested at 10 uM.
As for `CCCNC(=O)c1sc(Nc2ccc(Cl)cn2)nc1C`, the INHIBITION is recorded as -19.7%. As for `O=C(c1ncccn1)N1C[C@H]2CCC[C@@]2(COCc2ccncc2)C1`, the figure is -15.8%; as for `COCc1noc(-c2ccc(N(C)Cc3c(C)n[nH]c3C)nc2)n1`, 56.9%.

As to `c1cnc(N2CCCn3c(nnc3Cn3cccn3)C2)nc1`, the INHIBITION came out at -7.24%. Next, `COc1ccc(OC)c(C2CCN(C(=O)C3CCOCC3)C2)c1` (centres undefined): 50.1%; `CCc1ccc(C(=O)N2CCCC(n3nc(C)nc3C)C2)o1` (centres undefined): 33.73%. In the case of `COCCC(=O)Nc1ccnc(Oc2ccccc2)c1`, the INHIBITION was -30%.

Turning to `Cc1nc(C)n(CC2CCCN2Cc2nc(-c3ccoc3)no2)n1` (centres undefined), the INHIBITION was 7.925%.

With `CCS(=O)(=O)N1CCOC2(CCCN(Cc3ccccn3)C2)C1` (centres undefined), the INHIBITION is -28.1%. With `c1ccc(Cc2cncc(C3CCCN3C3CCOCC3)n2)cc1` (centres undefined), the INHIBITION was found to be 10.175%.

Take `CC(C)CNC(=O)N1C[C@@H]2C[C@H](C(=O)NCc3ccccc3)[C@H](C1)O2`: the INHIBITION turned out to be -7.2%. For the molecule `O=c1[nH]c(NC2CCCC2)nc2nccc(-c3cccs3)c12`, the INHIBITION is listed as 52.2%. As to `COc1ccccc1Cc1nnc(SCCS(C)(=O)=O)o1`, the INHIBITION stood at 53.8%.

As to `Cc1c[nH]c(CN(C)C(C(=O)O)c2c(F)cccc2Cl)n1` (centres undefined), the INHIBITION is listed as 16.5%. Regarding `COc1cc(C(C)=O)ccc1OCC(=O)N(C)Cc1cnn(C)c1`, the INHIBITION is 40.9%. As for `CCOC(=O)NC1CCCN(c2cncc(Br)c2)C1` (centres undefined), the figure is 35.9%. Next, `CCO[C@@H]1CO[C@@]2(CCCN(S(=O)(=O)c3cccnc3)C2)C1`: 30.7%. In the case of `CN1CCN(Cc2cn3c(n2)CNCC3)CC1`, the INHIBITION was 36.4%. Next, `CN1CC(=O)N(c2cnn(C)c2)CC12CCN(Cc1nccn1C)C2` (centres undefined): 11.8%; `CCOC1COC2(CCN(Cc3ccc4c(c3)OCO4)CC2)C1` (centres undefined): 24.9%; `Cc1cc(C)n(C2CN(CC(O)c3ccc(C(F)(F)F)cc3)C2)n1` (centres undefined): -24.2%. As for `COC[C@H]1CCCN1c1nccc(-c2cnn(-c3ccccc3C)c2)n1`, the figure is 78.5%.

As to `Cn1ccc(C(=O)N2CCCCC23CC(=O)N(Cc2ccccc2)C3)n1` (centres undefined), the INHIBITION is recorded as -52.9%. Next, `CC(C)NC(=O)COc1ccc(-c2nc(C(C)C)no2)cc1`: 10.7%; `Cc1ncsc1CCN(C)C(=O)C(c1cccnc1)N1CCOCC1` (centres undefined): 0.266%.

For the molecule `Cc1cccnc1CNCC1(O)CCCN(CC2CCC2)C1=O` (centres undefined), the INHIBITION worked out at 9.96%. As for `CC(O)CNCc1ccc(OCc2ccc3c(c2)OCCO3)cc1` (centres undefined), the figure is 72.6%; as for `CC(C)(C)c1cc(NC(=O)CN2CCCC2Cn2cccn2)on1` (centres undefined), 53%; as for `CCc1ccc(S(=O)(=O)Nc2cc(C(=O)O)ccc2F)s1`, 13.85%. Consider `O=C(CCC1CCCN(S(=O)(=O)C2CC2)C1)Nc1ccc(Cl)cc1` (centres undefined), for which the INHIBITION came to 28%.

Regarding `Cc1ccccc1N1CCN(C(=O)c2cscn2)C(C)C1` (centres undefined), the INHIBITION turned out to be 10.3%. As for `c1ccc(-c2cc(CNCCN3CCCC3)c3nnnn3c2)cc1`, the figure is -5.71%. Next, `CCS(=O)(=O)N1CCC2(CCC2NC(=O)c2ccn(C)c2)CC1` (centres undefined): 8.53%; `O=C(c1ccc(-c2cccs2)cc1F)N1CCN(CCO)CC1`: 38.7%; `Cc1ccc(C2=CCN(C(=O)C3CCN(C)C(=O)C3)CC2)cc1` (centres undefined): -14.7%.

Consider `Cc1cc(N(C)Cc2cc(C(C)(C)C)n[nH]2)nc(-c2cccnc2)n1`, for which the INHIBITION is on record as 76.5%. On to `NC(=O)[C@@H]1Cc2ccccc2CN1S(=O)(=O)N1CCCCC1`, for which the INHIBITION amounted to 51%. Take `c1ccc(NCc2cn3c(n2)CN(Cc2cccs2)CC3)nc1`: the INHIBITION is on record as 26.5%. As for `N#Cc1cccc(CN2C[C@H](NC(=O)C3CC3)[C@H]3OCCC[C@H]32)c1`, the figure is 35.8%; as for `CCC(NC(=O)COC)c1ccccc1OCC(=O)N1CCCC1` (centres undefined), -4.65%. Next, `O=C(C1CN(Cc2ccsc2)Cc2ccnn2C1)N1CCCC1` (centres undefined): 15.7%. In the case of `O=C(c1ccc(F)cc1)N1C[C@H]2CCC[C@@]2(COCc2ccncc2)C1`, the INHIBITION came out at 16.8%. Turning to `Cc1noc(C)c1-c1ccnc(C2CCN(C3CCOCC3)CC2)c1`, the INHIBITION is recorded as 24.4%. Regarding `CC(C)N(C)C(=O)COc1ccc(-c2noc(C3CCCO3)n2)cc1` (centres undefined), the INHIBITION is recorded as -59.4%. `O=C(c1cc(-n2cnnn2)ccc1Cl)N1CCN(c2ccccc2)CC1`: the INHIBITION is given as 10.1%. Regarding `CN1CCN(C(=O)C2CCN(c3cccnn3)CC2)CC1`, the INHIBITION is -9.32%. Consider `Cc1nn(C)c(C)c1-c1ccc(=O)n(C(C)C(=O)NC2CCCC2)n1` (centres undefined), for which the INHIBITION is reported as 35.05%.

With `CSCC(CCO)NC(=O)Nc1cc(F)ccc1C` (centres undefined), the INHIBITION is on record as 50.4%. For the molecule `COCCn1cc(CC(=O)Nc2c(C)nn(C)c2C)c2ccccc21`, the INHIBITION is 37.8%. Next, `NCCC1CN(Cc2cnc3c(-c4ccccc4)cnn3c2)CCO1` (centres undefined): 40.7%; `c1cncc(COCC2CN(Cc3cccnc3)Cc3ccnn3C2)c1` (centres undefined): -60.2%; `CNC(=O)CN(C)C(=O)c1cc2ccccc2cc1OC`: 45.2%.

In the case of `O=C1[C@@H]2CCN(Cc3ccoc3)C[C@@H]2OCCN1c1ccccc1`, the INHIBITION stood at 21.6%.

Consider `COc1cc(N2CC[C@@H](OC)[C@@H]2Cc2cnn(C)c2)ncn1`, for which the INHIBITION turned out to be 23.5%. Next, `Cc1nn(C)c(Cl)c1C(=O)NCC1(C(N)=O)CCOCC1`: 27.5%.

With `O=C(NC[C@]12COC[C@H]1CN(Cc1nccs1)C2)c1ccccc1`, the INHIBITION is 23.7%.

Take `O=C(Cc1ccccc1)N1CCn2cc(Cn3cncn3)nc2C1`: the INHIBITION was found to be -28.7%. For the molecule `O=C(CCc1ccccc1F)NS(=O)(=O)c1ccc2c(c1)OCCCO2`, the INHIBITION is 16%. Next, `CSC(C)C(=O)N1CCCN(Cc2nccn2C)CC1` (centres undefined): -5.25%; `O=C(C(CNCc1cccs1)c1ccccc1)N1CCOCC1` (centres undefined): 5.85%; `O=C(C1CCOCC1)N1CCc2onc(COc3cccnc3)c2C1`: 46.2%. Regarding `Cc1c(CNS(=O)(=O)c2cccc(COC(C)C)c2)cnn1C`, the INHIBITION is given as 57.5%. Take `CC(=O)N1CCC2(CCN(Cc3cccc(F)c3)CC2)CC1`: the INHIBITION was -12.1%. As for `Cc1n[nH]c(SCC(=O)NC(c2ccncc2)C(C)C)n1` (centres undefined), the figure is 50.1%.

For the molecule `O=C(Cc1cc(-c2ccc3c(c2)OCCO3)on1)NCc1ccccn1`, the INHIBITION is 70%.

As to `CCOC(=O)N1[C@@H](c2ccco2)[C@@H](CO)C[C@]12CCCCNC2=O`, the INHIBITION is reported as 1.04%. For `Cc1cc(NC(=O)C(C)Nc2cccc(COCc3ccco3)c2)on1` (centres undefined), the INHIBITION turned out to be 39.5%. Next, `Cc1cc(NC(=O)C(C)C)n(-c2nc(C)c(C)c(=O)[nH]2)n1`: 93.2%. For `CSCC(=O)N1CCCC(n2ccnc2C(C)C)C1` (centres undefined), the INHIBITION is on record as 45.4%. Turning to `COCc1cn(C2CCN(Cc3ccc(Cl)s3)CC2)nn1`, the INHIBITION is given as 5.23%.

As for `Cc1cc(O)ncc1NS(=O)(=O)c1cccc(F)c1F`, the INHIBITION was 69.9%.

For `Cn1cc(C(=O)N[C@@H]2CN(Cc3cccs3)[C@@H]3CCCO[C@@H]32)cn1`, the INHIBITION stood at 15.1%. `COc1ccc(NC(=O)c2cnc(C3CCN(C(C)=O)C3)nc2C)cc1` (centres undefined): the INHIBITION stood at 25.55%. Next, `Cc1nnc(NC(=O)C(C)n2ncc(Br)c2C)s1` (centres undefined): 50.2%; `Cc1nc(CN2CCn3cc(CNC(=O)C4CCC4)nc3C2)cs1`: -3.1%; `CCc1nn(C)c(Cl)c1CN1CCC2(C1)CN(C)C(=O)O2` (centres undefined): -73.7%. As for `COc1nccnc1N1CCC2(CCCN(C(C)C)C2=O)C1` (centres undefined), the figure is -9.17%; as for `CC1(c2ncc(CN3CCN(c4ncccn4)CC3)cn2)CCCCO1` (centres undefined), 23.15%; as for `CCCc1nc(N2CCCCC2)c2c(n1)c(C)nn2CC`, 11.7%. As to `COc1cccc(-c2n[nH]cc2-c2nc(CC3CCN(C)CC3)no2)c1`, the INHIBITION is recorded as 59.7%.

On to `CCOc1c(CNC2CSCCSC2)cccc1OC`, for which the INHIBITION is 24.9%. As for `COc1ccc(C2CNCCN2C(=O)c2nccc3ccccc23)cc1` (centres undefined), the figure is 32.3%; as for `O=C(CCn1ccnc1)N1CC[C@H](Oc2ccc(F)cc2)[C@@H](O)CC1`, 32.05%. Turning to `COCCC(C)NC(=O)N1CCC(n2ccc(C(F)(F)F)n2)CC1` (centres undefined), the INHIBITION was 15.7%. As for `COc1ncc(-c2ccc(O)cc2)c(OC)n1`, the INHIBITION amounted to 27.6%. Next, `O=C([C@@H]1CCO[C@@H]2CCN(Cc3ccc(F)cc3)C[C@H]21)N1CCCCO1`: 30.3%; `CC(C)c1nc(C2CCCN(C(=O)CN(C)S(C)(=O)=O)C2)no1` (centres undefined): -1.35%; `Cc1nn(-c2ccccc2)nc1C(=O)N1CCCC(n2cccn2)C1` (centres undefined): 17.4%.

For the molecule `Cc1ccc(NC(=O)N2C[C@@H]3CC[C@H]2CN(Cc2cscn2)C3)cc1`, the INHIBITION came to -28.6%. As for `Cc1ccc(S(C)(=O)=O)cc1C(=O)N1CCCC(n2cncn2)C1` (centres undefined), the figure is -12.1%; as for `COC(=O)c1cc(OCC2CCC2)cc(C(=O)N[C@@H]2CCCNC2)c1`, 58.4%; as for `COCCN1C(=O)CCC12CCN(C(=O)CC1CC1)CC2`, 21.6%.

On to `O=C(NCc1cccnc1N1CCCCC1)c1ccc2c(c1)OCO2`, for which the INHIBITION is recorded as -1.85%.

For the molecule `CNC(=O)[C@@H]1C[C@@H](NC(=O)CCCc2cccs2)CN1C1CCOCC1`, the INHIBITION is recorded as 10.4%.

On to `CN(C)CCN1C(=O)C2(CCN(CC3CC3)CC2)c2ccccc21`, for which the INHIBITION is on record as 27.6%. As for `CC(C)c1nc(CN(C)Cc2ccc(O)c(Cl)c2)cs1`, the figure is 17.1%. With `CCn1cnnc1C1CCN(C(=O)c2ccnc(N(C)C)c2)CC1`, the INHIBITION amounted to 31.6%. Consider `CCOc1ccc(CNC(=O)c2cnc(OC)nc2)cc1`, for which the INHIBITION is 52.7%. Next, `CCc1ncc(CN2C[C@@H]3CC[C@H]2CN(C(=O)C2CCC2)C3)cn1`: 62.6%; `Cc1ccoc1C1=NNC(=CN2CCCC(Cn3cncn3)C2)O1` (centres undefined): 27.1%. For `O=C1COc2c(cccc2C(=O)N2CCCC(n3cccn3)C2)N1` (centres undefined), the INHIBITION is reported as -4.94%. Turning to `CN(Cc1cnn(C)c1)C(=O)CCS(=O)(=O)c1ccc2c(c1)OCCO2`, the INHIBITION is listed as 38%. As for `Cc1cc(C)cc(OCC(=O)NC2CCN(S(C)(=O)=O)CC2)c1`, the figure is 33%. Next, `c1cnc(N2CCC(OCC3CCCCO3)CC2)nc1` (centres undefined): 31.1%.

Turning to `CCC(C)NC(=O)CCn1ccc(C)n1` (centres undefined), the INHIBITION is -5.77%.

As to `O=C(CCc1ccccc1F)N1CCCC(OCc2cccnc2)C1` (centres undefined), the INHIBITION is 48.8%. Turning to `CCN1C(=O)CCC12CCC(NC(=O)NCc1cccnc1)CC2` (centres undefined), the INHIBITION was 25.8%. Consider `CCN(C)C(=O)c1coc(COc2ccccc2)n1`, for which the INHIBITION amounted to -8.47%.

In the case of `COc1ccc(OC)c(CCNc2ncc(S(N)(=O)=O)s2)c1`, the INHIBITION is reported as -19.9%.

Source of the values: ChEMBL document CHEMBL4513216, “Probing the Open Global Health Chemical Diversity Library for Multistage-Active Starting Points for Next-Generation Antimalarials” (ACS Infect Dis, 2020).
